Shown are actives, neighbours in structure and some others; about 2% of the full set was active somewhere.
PME-1 primary: blocks human protein phosphatase methylesterase 1 | recombinant PME-1, FP-Rh probe fluorescence polarization | AID 2130 | hit rate 0.53% among 320,000 | inhibition, % at 5.9 µM | Q9Y570;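 active = inhibition above the campaign mean of all compounds plus 3 SD, cut at about 26% in these data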;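 note: competitive labeling of PME-1 active site by serine hydrolase directed probe; 0% = PME-1 with DMSO and 100% = wells lacking PME-1 enzyme; inhibitors block probe labeling so polarization falls and inhibition rises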
GSTO1 inh: counter-screen for RBBP9 inhibitors: inhibitors of human GSTO1; inhibition, % at 5.96 µM; recombinant GSTO1, activity-based probe fluorescence polarization; hit rate 1.1% among 300,000; P78417;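 active = inhibition above the campaign mean inhibition plus 3 SD, cut at about 35% in these data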;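 note: 0% = GSTO1-1 with DMSO and 100% = wells lacking GSTO1-1 enzyme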
LYPLA1 inh: counter-screen for PME1 inhibitors: inhibitors of human LYPLA1; O75608; recombinant LYPLA1, FP-Rh probe fluorescence polarization; inhibition, % at 5.9 µM; hit rate 0.16% among 320,000;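 active = inhibition above the mean of all tested compounds plus 3 SD, set per campaign, cut at about 14% in these data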;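 note: inhibitors block serine hydrolase probe labeling of LYPLA1 so polarization falls; 0% = enzyme with DMSO and 100% = wells lacking LYPLA1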
Target sequence (O75608 whole entry, looked up): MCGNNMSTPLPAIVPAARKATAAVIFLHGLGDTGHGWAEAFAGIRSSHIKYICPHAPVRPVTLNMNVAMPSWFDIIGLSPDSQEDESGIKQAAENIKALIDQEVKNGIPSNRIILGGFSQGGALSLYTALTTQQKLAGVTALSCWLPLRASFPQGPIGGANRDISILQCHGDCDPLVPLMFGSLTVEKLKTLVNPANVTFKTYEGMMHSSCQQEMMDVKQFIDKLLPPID
LYPLA2 counter: LYPLA2 (human) inhibition in PME1 counter-screen | O95372 | recombinant LYPLA2, FP-Rh probe fluorescence polarization | inhibition, % at 5.9 µM | hit rate 0.38% among 320,000;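 active = inhibition above the screen-wide mean plus 3 SD, limit set per campaign, cut at about 26% in these data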;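 note: 0% = LYPLA2 with DMSO and 100% = wells lacking LYPLA2 enzyme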
Target sequence (O95372 whole entry, looked up): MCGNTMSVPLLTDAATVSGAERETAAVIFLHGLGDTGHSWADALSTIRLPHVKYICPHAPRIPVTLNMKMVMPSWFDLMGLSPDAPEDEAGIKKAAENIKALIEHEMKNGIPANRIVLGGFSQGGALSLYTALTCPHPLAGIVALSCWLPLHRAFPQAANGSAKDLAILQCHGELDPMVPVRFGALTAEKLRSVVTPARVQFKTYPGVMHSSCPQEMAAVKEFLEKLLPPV
Fam108B inh: blocks mouse Fam108B hydrolase in RBBP9 counter-screen; recombinant Fam108B, FP-Rh probe fluorescence polarization; inhibition, % at 9.51 µM; hit rate 0.33% among 300,000;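 active = inhibition above the screen mean inhibition plus 3 SD, computed separately per campaign, cut at about 18% in these data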;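 note: inhibitors lower polarization as less probe binds the enzyme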
PREPL inhibitor: inhibits the human prolyl oligopeptidase-like enzyme. Q4J6C6. recombinant PREPL, fluorescence polarization activity-based probe. inhibition, % at 5.96 µM. hit rate 0.68% among 320,000. AID 2751;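 note: 0% = enzyme with DMSO and 100% = wells lacking enzyme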
PREPL inh cf: human PREPL inhibition, confirmation; shares compounds with PREPL inhibitor; recombinant PREPL, fluorescence polarization activity probe; inhibition, % at 5.96 µM; hit rate 67% among 2,000;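 note: 0% = protein with DMSO and 100% = wells lacking protein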
Starred values were filed as active, the others as inactive; . = not tested or not shown; ! = a repeat was not active. Cut-off read from the data, not from the text of the source, unless noted: active = inhibition above about 43%; inactive = the rest.

SMILES	PME-1 primary	GSTO1 inh	LYPLA1 inh	LYPLA2 counter	Fam108B inh	PREPL inhibitor	PREPL inh cf
CN1CCN(c2ccc(NC(=O)COc3ccccc3Cl)cc2)CC1	5	2	3	7	4	44*	42
O=C(CCCc1ccccc1)NCCS(=O)(=O)N1CCN(c2ccc(F)cc2)CC1	-2	5	0	-1	-4	-13	.
COc1ccc(C)cc1Nc1n[n+](-c2ccccc2)c(-c2ccc(N(C)C)cc2)s1	0	0	3	5	3	61*	69*
COc1cc(/C=N/N2CCN(Cc3ccc(Cl)cc3)CC2)ccc1OC(C)=O	-8	3	4	12	0	41	.
O=C(COC(=O)c1ccc([N+](=O)[O-])s1)Nc1ccc(F)cc1	8	.	2	5	.	5	.
CC(=O)N1CCN(c2ccc(OC[C@H]3CO[C@](Cn4ccnc4)(c4ccc(Cl)cc4Cl)O3)cc2)CC1	-5	0	-2	8	2	61*	64*
O=C(N/N=C/c1cc([N+](=O)[O-])cc([N+](=O)[O-])c1O)C(O)(c1ccccc1)c1ccccc1	6	.	-3	-7	.	7	.
COc1ccc(CCC(=O)OCC(=O)Nc2sccc2C(N)=O)cc1OC	.	.	.	.	.	48*	39
CCOc1cc(/C=C2/C(=N)N3N=C(CC)SC3=NC2=O)ccc1OC(=O)c1ccco1	-5	3	-1	2	-2	40	.
CCOC(=O)N1CCN(C(=O)CCCn2c(=O)[nH]c3ccccc3c2=O)CC1	1	-3	2	6	3	12	.
Cc1ccn2c(Nc3ccccc3C)c(-c3ccccn3)nc2c1	4	7	4	8	0	52*	41
CCN1/C(=C/c2ccc3cc(C)ccc3[n+]2CC)Sc2ccccc21	-13	-5	-1	-2	-12	65*	57*
CSc1ccc2c(c1)N(CCC1CCCCN1C)c1ccccc1S2 (centres undefined)	1	8	1	3	7	48*	51*
O=C(c1ccc(-c2cc(O)c3ncccc3c2)cc1)N1CCNCC1	.	.	.	.	.	55*	49*
O=C(c1ccc(Br)o1)N1CCN(C/C=C/c2ccccc2)CC1	-6	2	4	5	1	-14	.
COc1ccc(C(=O)c2coc3ccc(O)c(CN4CCOCC4)c23)cc1	-4	-2	2	2	-3	53*	57*
c1ccc(CCNc2nc(-c3ccccn3)nc3ccccc23)cc1	-1	2	1	-5	1	73*	77*
Cc1nc2nc(SCC(=O)NCCCN3CCCCCC3)nn2c(C)c1Cc1ccccc1	-2	5	-1	4	-2	43*	37
CCOC(=O)C1CCN(C(=O)Nc2cc(Cl)cc(Cl)c2)CC1	-3	5	-4	1	-5	-3	.
COc1ccc(-[n+]2c(C)cc(/C=C3\Sc4ccccc4N3C)cc2C)cc1	-4	2	3	8	4	70*	69*
COc1ccc(OC)c(/C=N/Nc2nc(C)cc(=O)[nH]2)c1	-1	-10	-2	-1	-6	-4	.
O=C(NCc1ccc(F)cc1)C(c1ccco1)N(C(=O)c1csnn1)C1CC1 (centres undefined)	2	13	2	0	2	6	.
O=c1cccc(-c2ccccc2)[nH]1	2	3	0	-4	-2	2	.
Cc1ccc2sc(N(CCCN(C)C)C(=O)c3ccc(S(=O)(=O)N(C)C4CCCCC4)cc3)nc2c1C	7	5	3	1	3	52*	47*
CCN(CC)Cc1c(O)ccc2occ(C(=O)c3ccc(OC)cc3)c12	-1	9	-2	-1	1	43	.
SMILES	PME-1 primary	GSTO1 inh	LYPLA1 inh	LYPLA2 counter	Fam108B inh	PREPL inhibitor	PREPL inh cf
COC(=O)C(C)Oc1ccc(-c2nccc(-c3ccccn3)n2)cc1 (centres undefined)	2	-2	4	1	-1	-3	.
Cc1oc2cc(O)ccc2c(=O)c1Oc1ccc(F)cc1	-2	-10	-6	6	-3	-4	.
CCN1C(=O)[C@H]2[C@@H](c3ccc(-c4ccc(OC)cc4)cc3)N3CCC[C@@]3(C(=O)OC)[C@H]2C1=O	-2	-8	-3	1	-1	47*	37
Nc1nn(-c2ccccc2)c(N)c1N=Nc1ccc2c(c1)OCO2	13	5	-1	1	14	60*	60*
C/C(=N\Nc1nc2ccccc2[nH]1)c1cc2ccccc2o1	15	-5	3	2	14	76*	72*
O=C(Nc1ccc2c(c1)COC2=O)c1ccc(Cl)c(Cl)c1	-144	-23	-89	-168	-80	-48	.
O=C(C1CCCN(S(=O)(=O)c2cccc3nonc23)C1)N1CCN(c2ccccc2Cl)CC1 (centres undefined)	4	5	0	9	-3	47*	35
C=CCN1CC(=O)N2Cc3[nH]c4ccccc4c3C[C@H]2C1=O	6	8	-2	5	1	17	.
COc1ccc2c(c1)[nH]c1c(N3CCN(Cc4ccc5c(c4)OCO5)CC3)ncnc12	26*	-10	-6	2	10	67*	64*
COc1ccccc1NC(=O)CCn1c(=S)oc2ccccc21	1	3	1	11	-1	2	.
CCc1ccc(/C(C)=N/NC(=O)CNC(=O)/C=C/c2ccco2)cc1	-9	14	-10	-9	-7	2	.
O=C(c1cc(COc2ccc(F)cc2Cl)on1)N1CCCC(OCc2cccnc2)C1 (centres undefined)	-2	6	-2	3	1	25	.
O=C(Nc1ccc(N2CCN(C(=O)c3ccccc3)CC2)cc1)c1cc2ccccc2o1	4	-2	0	0	4	45*	36
CN(C)c1ccc(NC(=O)c2ccc(COc3cccc(Cl)c3)o2)cc1	13	-2	-3	16	6	58*	47*
COc1ccc(S(=O)(=O)N2CCCC2)c(Cl)c1Cl	-2	8	0	1	2	3	.
CN(C)c1ccc(C2C=C(c3ccc(Cl)cc3OC(F)F)Nc3ncnn32)cc1 (centres undefined)	5	-4	-1	4	1	56*	49*
c1ccc(-c2nc(N3CCOCC3)c3ccccc3n2)nc1	-10	-2	0	2	-4	4	.
COc1ccc(Nc2c3ccccc3nc3ccccc23)cc1	-43	-8	-2	-2	3	47*	45*
O=C(c1ccc(-c2ccccc2)cc1)c1ccccc1C(=O)N1CCOCC1	2	4	0	6	-3	46*	41
